In PubChem BioAssay AID1159580 (chemical genetic matrix, 2015):
Among all 5,500 compounds or so, about 2,000 (36%) were called active. Not shown: some 18% with an inconclusive outcome. Rule as the data show it: active = normalized growth mostly below about 0.91 (no sharp cut-off); inconclusive = no clear call, values can overlap the other calls; inactive = mostly above about 0.92. The list shows a part of the results.

Test: chemical genetic growth profiling, strain panel (AID 1159580);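 also: tested at 20 µM; growth read once vehicle control cultures reached saturation at 30 °C; 1 = growth at the plate median or of vehicle wells; lower values mean less growth of the strain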
Conditions: growth OD

Measured: normalized growth

O=c1cc(C(F)(F)F)[nH]c2cc(Cl)cc(Cl)c12
inactive: S. cerevisiae deletion strains, locus YJL187C, strain SWE1, hits give low values 1.01 | S. cerevisiae deletion strains, locus YPR135W, strain CTF4, hits give low values 0.714
active: S. cerevisiae deletion strains, locus YAL013W, strain DEP1, hits give low values 0.59 | S. cerevisiae deletion strains, locus YBR229C, strain ROT2, hits give low values 0.47 | S. cerevisiae deletion strains, locus YCL061C, strain MRC1, hits give low values 0.649 | S. cerevisiae deletion strains, locus YDL101C, strain DUN1, hits give low values 0.513 | S. cerevisiae deletion strains, locus YDR150W, strain NUM1, hits give low values 0.627 | S. cerevisiae deletion strains, locus YEL061C, strain CIN8, hits give low values 0.745 | S. cerevisiae deletion strains, locus YGR078C, strain PAC10, hits give low values 0.475 | S. cerevisiae deletion strains, locus YHR030C, strain SLT2, hits give low values 0.564 | S. cerevisiae deletion strains, locus YHR087W, strain rtc3, hits give low values 0.544 | S. cerevisiae deletion strains, locus YJR043C, strain POL32, hits give low values 0.697 | S. cerevisiae deletion strains, locus YJR075W, strain HOC1, hits give low values 0.514 | S. cerevisiae deletion strains, locus YLR039C, strain RIC1, hits give low values 0.356 | S. cerevisiae deletion strains, locus YLR058C, strain SHM2 (second series), hits give low values 0.694 | S. cerevisiae deletion strains, locus YLR085C, strain ARP6, hits give low values 0.487 | S. cerevisiae deletion strains, locus YLR262C, strain YPT6, hits give low values 0.428 | S. cerevisiae deletion strains, locus YML094W, strain GIM5, hits give low values 0.854 | S. cerevisiae deletion strains, locus YMR219W, strain ESC1, hits give low values 0.612 | S. cerevisiae deletion strains, locus YMR263W, strain SAP30, hits give low values 0.456 | S. cerevisiae deletion strains, locus YMR307W, strain GAS1, hits give low values 0.561 | S. cerevisiae deletion strains, locus YNL128W, strain TEP1, hits give low values 0.881 | S. cerevisiae deletion strains, locus YNL153C, strain GIM3, hits give low values 0.534 | S. cerevisiae deletion strains, locus YNL298W, strain CLA4 (second series), hits give low values 0.742 | S. cerevisiae deletion strains, locus YNL322C, strain KRE1, hits give low values 0.798 | S. cerevisiae deletion strains, locus YNR030W, strain Alg12, hits give low values 0.664 | S. cerevisiae deletion strains, locus YPL055C, strain LGE1, hits give low values 0.523 | S. cerevisiae deletion strains, locus YPL241C, strain CIN2, hits give low values 0.748 | S. cerevisiae strains, strain wild type, hits give low values 0.836
